From PubChem BioAssay
SW480 rerep = DNA re-replication induction in SW480 cells. SW480 DNA re-replication, Hoechst DNA content imaging, 48 h. Potency, µM (doses to about 46.1 µM), inactives show top-dose re-replication activation, hits mostly activators. actives 1.8% (n = 340,000). AID 624297; note: % of control where 0% means no effect; nearly all actives have a fitted effect of over 55% in size
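Image-based DNA-content assay: after two days of treatment, nuclei were labelled with the DNA dye Hoechst and imaged, and hits were compounds raising the count of nuclei showing high fluorescence intensity.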
RORgamma inh = blocks mouse ROR gamma transcriptional activity; Drosophila S2 Gal4-RORgamma UAS-luciferase reporter, 20 h; Potency, µM (series often up to 53.6 µM), inactives show at the top dose activity change, negative = inhibition, actives largely listed as inhibitors; actives 5.4% (n = 310,000); AID 2551; note: % is set by controls: 0 for no effect and ±100 for the full control effect; nearly all actives have a fitted effect of over 60% in size
Target sequence (P51450 whole entry, looked up, the tested form may be a part): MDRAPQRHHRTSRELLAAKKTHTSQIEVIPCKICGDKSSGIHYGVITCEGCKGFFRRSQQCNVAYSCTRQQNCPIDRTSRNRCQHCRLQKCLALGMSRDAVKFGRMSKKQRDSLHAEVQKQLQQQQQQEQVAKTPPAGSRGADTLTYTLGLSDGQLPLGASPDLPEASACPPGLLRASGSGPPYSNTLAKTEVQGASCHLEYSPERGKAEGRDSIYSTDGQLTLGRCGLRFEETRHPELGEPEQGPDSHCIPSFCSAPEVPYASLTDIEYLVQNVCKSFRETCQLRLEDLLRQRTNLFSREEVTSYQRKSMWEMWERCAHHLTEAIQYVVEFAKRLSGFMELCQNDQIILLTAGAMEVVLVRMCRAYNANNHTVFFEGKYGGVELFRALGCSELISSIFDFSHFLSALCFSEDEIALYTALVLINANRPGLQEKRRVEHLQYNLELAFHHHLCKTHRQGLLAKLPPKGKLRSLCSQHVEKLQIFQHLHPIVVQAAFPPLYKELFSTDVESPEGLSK
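Using a luciferase readout, inhibitors were identified by reduced reporter activity in Drosophila cells coexpressing a copper-inducible Gal4–ROR gamma fusion and UAS-driven Photinus luciferase, incubated 20 hr after 700 uM copper sulfate.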
KB-3-1 cytotox = kills parental KB-3-1 adenocarcinoma cells | KB-3-1 viability, CellTiter-Glo ATP luminescence, 72 h | Potency, µM (titrated, usually from 46.1 µM), hits mostly cytotoxic | actives 1.4% (n = 400,000); note: % is set by controls: 0 for no effect and ±100 for the full control effect; nearly all actives have a fitted effect of over 60% in size
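Cytotoxicity measured as CellTiter-Glo luminescence after 72 h at 37 C. Compound titrations were pinned onto drug-naive KB-3-1 parental adenocarcinoma cells grown in DMEM with 10% FBS, and normalized data fitted to concentration-response curves.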
VP16 counter = Gal4-VP16 reporter inhibition counter-screen. Potency, µM (highest dose often 53.6 µM), inactives show at the highest dose activity, negative = inhibition, usual class: inhibitors. Drosophila S2 Gal4-VP16 UAS-luciferase, luminescence, 20 h. actives 3.5% (n = 310,000);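 note: Gal4-VP16 expression switched on by copper sulfate through the metallothionein promoter; % is set by controls: 0 for no effect and ±100 for the full control effect; nearly all actives have a fitted effect of over 50% in size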
MCF10A rerep = induces DNA re-replication in MCF 10a normal breast cells. AID 624296. actives 2.9% (n = 350,000). MCF 10A DNA re-replication, Hoechst nuclear intensity, 48 h. Potency, µM (highest dose often 46.1 µM), without a hit: at the highest dose activity, positive = re-replication, usual class: activators; note: % of control where 0% means no effect; nearly all actives have a fitted effect of over 50% in size
KB-V1 MDR tox = kills drug-selected multidrug resistant KB-V1 cells; KB-V1 MDR cells viability, CellTiter-Glo, 72 h; Potency, µM (top dose mostly 46.1 µM), actives largely listed as cytotoxic; actives 3.4% (n = 400,000); AID 1347076; note: % is set by controls: 0 for no effect and ±100 for the full control effect; nearly all actives have a fitted effect of over 60% in size
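Luminescent ATP read-out (CellTiter-Glo, 10 min) measures survival of drug-selected KB-V1 MDR cells after 72 h, 37 degrees C compound exposure. Medium: phenol-red-free DMEM, 10% FBS. Values from fitted concentration-response curves.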
The depositor's hits bear a star; i = inactive; ? = inconclusive; / = not tested or not shown; [ ] = another dose, or the depositor's remark. Only some compounds are listed: those with a hit (about 10% of all), similar ones and a draw of the others. Calls come from the whole dose curve; as a rule, active = well fitted curve in the direction sought with a large enough effect; inconclusive = small, poorly fitted or top-dose-only effect, or another doubt; inactive = no such curve, though single readings can be large; an effect the other way counts as inactive or inconclusive. Potency is the fitted concentration of half-maximal effect.

SMILES	SW480 rerep	RORgamma inh	KB-3-1 cytotox	VP16 counter	MCF10A rerep	KB-V1 MDR tox
CC(Oc1ccccc1)C(=O)N=Nc1c(O)[nH]c2ccc([N+](=O)[O-])cc12 (centres undefined)	0%	?	i	?	-1%	i
Cc1cc(C)c2c(N)c(C(=O)c3ccc(Cl)cc3)sc2n1	15%	-21%	i	-20%	-33%	?
S=C(NCCc1ccccn1)Nc1cccc(Cl)c1	6%	5µM*	i	7.9µM*	19%	21µM*
Cc1ccc(S(=O)(=O)Nc2cccc3cccnc23)c([N+](=O)[O-])c1	18µM*	0.79µM*	?	0.89µM*	?	?
Cc1ccc(C(=O)c2cn(Cc3cc(C)ccc3C)c3nc(C)ccc3c2=O)cc1	/	/	i	/	/	?
CCCCc1ccc(S(=O)(=O)NNC(=S)NCc2ccco2)cc1	1%	8.9µM*	i	?	11%	i
CC(=O)Oc1c(I)cc(I)cc1C(=O)Nc1ccc(Cl)cc1	?	?	23µM*	?	7.3µM*	16µM*
CCC(CC)c1nnc(NC(=O)c2ccc(N3CCCC3=O)cc2)s1	13%	-18%	i	-2%	-13%	i
CCN(C(=O)Cn1nc2c3cc(F)ccc3n(Cc3cccc(C)c3)cc-2c1=O)c1cccc(C)c1	/	/	i	/	/	?
CCc1nn(CC(=O)N2CCC(C)CC2)c(=O)c2cc3occc3n12	/	/	i	/	/	i
COc1cccc(N2CCN(c3ncnc4c3[nH]c3ccccc34)CC2C)c1 (centres undefined)	/	?	/	14µM*	/	/
CCN1CCN(c2nc3c(C)cccn3c(=O)c2/C=C(\C#N)C(=O)NC)CC1	7%	-15%	i	2%	5.8µM*	i
COC(=O)c1sccc1NC(=O)c1cc2c(s1)CCCC2	19%	?	i	-7%	?	15µM*
CC(/C=C/c1ccc2c(c1)OCO2)=N\NC(=O)c1ccccc1	-2%	5.6µM*	i	16µM*	2%	?
CCc1cc(=O)oc2cc3occ(C)c3cc12	4%	1%	i	-2%	0%	?
Cc1ccc(CNc2nc(N)c([N+](=O)[O-])c(NCc3ccccc3)n2)cc1	-2%	1%	i	2%	?	i
O=C(/C=C/c1cccs1)NC(=S)Nc1ccccc1	3%	3.2µM*	i	8.9µM*	0%	i
Cc1ccc(Cl)cc1NC(=O)C(Cc1ccccc1)N1C(=O)C2C3CCC(C3)C2C1=O (centres undefined)	10%	-20%	i	79µM*	21%	i
OC(Br)C(O)C(O)N1CCCc2ccccc21 (centres undefined)	/	/	i	/	/	i
Cc1ccc2nc(SCC(=O)c3ccc4c(c3)OCO4)[nH]c2c1	-3%	-30%	i	-1%	-2%	i
CCOc1cc(C(=O)NCc2ccc3c(c2)CCN3C(=O)CC)cc(OCC)c1OCC	/	/	i	/	/	i
Cc1nnc(NC(=O)c2ccccc2)s1	/	/	i	/	/	?
O=C(c1ccccc1)c1ccc(C(=O)N2CCN(c3ccccc3O)CC2)cc1	/	/	i	/	/	i
COc1ccc2nc(NC(=O)c3ccc(S(=O)(=O)N4CCCC(C)C4)cc3)sc2c1 (centres undefined)	/	/	i	/	/	i
COc1ccc(OC)c(C2=CC(=O)C[C@H](c3ccc(F)cc3)C2)c1	/	/	i	/	/	i
SMILES	SW480 rerep	RORgamma inh	KB-3-1 cytotox	VP16 counter	MCF10A rerep	KB-V1 MDR tox
O=C(Nc1ccc(Cl)cc1)c1nc[nH]c1C(=O)NCc1ccccc1	-13%[9.22 µM]	/	?	/	?	16µM*
CN(C)CCC(C(=O)c1ccccc1)c1ccccn1 (centres undefined)	0%	/	i	/	1%	i
c1ccc(Nc2ccnc(Nc3ccccc3)n2)cc1	?	-20%	?	?	?	18µM*
COc1ccc(NC(=O)c2csc(Cc3ccc(Cl)cc3)n2)cc1	-6%	19%	i	-5%	12%	i
Cc1cc(C)cc(C(=O)N2CC(=O)Nc3ccc(C)cc3C2c2ccccc2)c1 (centres undefined)	/	/	i	/	/	i
O=C(Nc1nnc(-c2ccco2)o1)c1cccc(N2C(=O)CCC2=O)c1	-1%	-33%	i	4%	10%	i
COc1cccc(CN(C)C(=O)C(CCSC)NS(=O)(=O)c2ccc3c(c2)OCCO3)c1OC (centres undefined)	-448%	/	i	/	?	15µM*
CCOC(=O)CCC(NC(=O)c1ccc(Nc2nc3ccccc3nc2C(=O)OCC)cc1)C(=O)OCC (centres undefined)	7%	/	i	/	15%	9.2µM*
Cn1c2cc(S(C)=O)sc2c2cnn(Cc3cccc(O)c3)c(=O)c21 (centres undefined)	/	/	i	/	/	i
CSc1cccc(NC(=O)N2CCN(c3cc(-c4noc(C)n4)ccc3C)CC2)c1	/	/	i	/	/	?
Cc1cc(Br)c(OCC(=O)NN)c2c1CCC2	31%	-8%	i	-8%	15µM*	?
CCCCNc1c(-c2cccc(SC3CCCCC3)c2)nc2ccc(Cl)cn12	-4%	/	?	/	26µM*	?
COc1ccc(N2CCC(CNC(=S)Nc3cccc(C)c3)C2)cc1 (centres undefined)	-8%	4µM*	i	5µM*	-1%	i
O=C(/C=C/c1c(F)cccc1Cl)Nc1nc2ccccc2[nH]1	-8%	4.5µM*	i	?	?	i
COc1ccc(N(Cc2cc3ccccc3[nH]c2=O)S(C)(=O)=O)cc1	-696%	-2%	i	-16%	-19%	16µM*
COc1ccc(Cn2c(SCc3ccc(C(=O)NC(C)C)cc3)nc3cccnc32)cc1	/	/	i	/	/	i
FC(F)Oc1ccc(-c2csc(NNC3=NCCCCC3)n2)cc1	6%	?	i	4%	?	i
Cc1cc(C(=O)NNc2ccc(F)cc2)no1	-9%	35%	?	1%	13µM*	i
CCCCOc1ccc(C2C(=O)N(C3CCCCC3)CC(=O)N2CC2CCCO2)cc1 (centres undefined)	?	33%	i	-3%	-1%	i
CCc1ccc(N2C(=O)CSC23C(=O)N(Cc2cccc(F)c2)c2ccccc23)cc1 (centres undefined)	/	/	?	/	/	12µM*
CC(C)CCNC(=S)Nc1ccc(Br)cc1	33%	3.5µM*	?	10µM*	?	18µM*
CNc1cc(-c2ccc(CC#N)cc2)ncn1	/	/	i	/	/	i
